From PubChem BioAssay AID1159580 (chemical genetic matrix, 2015)
“And” between values parts separate entries of the source, which are not always exact repeats. Identical values can stand only once. The campaign covered roughly 5,500 compounds. About 2,000 (36%) were called active. Not shown: some 18% with an inconclusive outcome. No stated cut-off is given here; in the data, active means normalized growth mostly below about 0.91 (no sharp cut-off); inconclusive means no clear call, values can overlap the other calls; inactive means mostly above about 0.92. The list shows a part of the results.

Test: chemical genetic growth profiling, strain panel (AID 1159580);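 further: tested at 20 µM; growth read once vehicle control cultures reached saturation at 30 °C; 1 = growth at the plate median or of vehicle wells; lower values mean less growth of the strain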
Details: S. cerevisiae deletion strains, growth OD

Measured: normalized growth

CC(C)(O)[C@@H]1[C@H]2OC(=O)[C@@H]1[C@]1(O)C[C@H]3O[C@]34C(=O)O[C@H]2[C@]14C
inactive: locus YAL013W, strain DEP1, active compounds read low 1 | locus YAL021C, strain ccr4, active compounds read low 1.01 | locus YAL026C, strain drs2, active compounds read low 1.01 | locus YAL030W, strain snc1, active compounds read low 1 | locus YBL061C, strain skt5, active compounds read low 1 | locus YBR009C, strain hhf1, active compounds read low 0.998 | locus YBR021W, strain FUR4, active compounds read low 1 | locus YBR023C, strain chs3, active compounds read low 1.01 | locus YBR171W, strain sec66, active compounds read low 0.99 | locus YBR229C, strain ROT2, active compounds read low 1 | locus YBR231C, strain swc5, active compounds read low 0.991 | locus YBR279W, strain paf1, active compounds read low 1.01 | locus YCL011C, strain gbp2, active compounds read low 1.01 | locus YCL016C, strain dcc1, active compounds read low 1.01 | locus YCL029C, strain bik1, active compounds read low 1.01 | locus YCL061C, strain MRC1, active compounds read low 1 | locus YCL069W, strain vba3, active compounds read low 1.01 | locus YCR088W, strain abp1, active compounds read low 1 | locus YDL005C, strain med2, active compounds read low 0.988 | locus YDL035C, strain GPR1, active compounds read low 1 | locus YDL040C, strain nat1, active compounds read low 1 | locus YDL074C, strain BRE1, active compounds read low 1.02 | locus YDL101C, strain DUN1, active compounds read low 1.01 | locus YDL134C, strain PPH21, active compounds read low 1 | locus YDL185W, strain tfp1, active compounds read low 1.01 | locus YDL192W, strain arf1, active compounds read low 1.02 | locus YDR001C, strain nth1, active compounds read low 1.01 | locus YDR069C, strain doa4, active compounds read low 1.01 | locus YDR101C, strain arx1, active compounds read low 1 | locus YDR137W, strain rgp1, active compounds read low 1 | locus YDR150W, strain NUM1, active compounds read low 1 | locus YDR159W, strain sac3, active compounds read low 0.993 | locus YDR162C, strain NBP2, active compounds read low 1.01 | locus YDR195W, strain ref2 0.988 | locus YDR297W, strain sur2, active compounds read low 0.993 | locus YDR318W, strain mcm21, active compounds read low 1.01 | locus YDR334W, strain swr1, active compounds read low 1.02 | locus YDR335W, strain msn5, active compounds read low 1 | locus YDR388W, active compounds read low 1.02 | locus YDR392W, strain spt3, active compounds read low 0.939 | locus YDR502C, strain sam2, active compounds read low 1.03 | locus YEL003W, strain gim4, active compounds read low 1 | locus YEL037C, strain rad23, active compounds read low 1.02 | locus YEL061C, strain CIN8 (second series), active compounds read low 1.01 | locus YEL061C, strain CIN8, active compounds read low 1 | locus YER015W, strain faa2, active compounds read low 1.01 | locus YER016W, strain bim1, active compounds read low 0.997 | locus YER110C, active compounds read low 1.02 | locus YER111C, strain swi4, active compounds read low 1 | locus YER155C, strain BEM2 (second series), active compounds read low 1.01 | locus YER155C, strain BEM2, active compounds read low 1 | locus YER167W, strain BCK2, active compounds read low 1 | locus YFR010W, strain ubp6, active compounds read low 1.01 | locus YGL078C, strain dbp3, active compounds read low 1.01 | locus YGL086W, strain mad1, active compounds read low 1.02 | locus YGL167C, strain pmr1, active compounds read low 1 | locus YGL173C, strain kem1, active compounds read low 1 | locus YGL227W, strain vid30, active compounds read low 0.993 | locus YGL240W, strain doc1, active compounds read low 1 | locus YGL248W, strain PDE1, active compounds read low 1.01 | locus YGL253W, strain hxk2, active compounds read low 1.01 | locus YGR078C, strain PAC10, active compounds read low 1 | locus YGR135W, strain pre9, active compounds read low 1 | locus YGR252W, strain gcn5, active compounds read low 0.994 | locus YHR013C, strain ard1, active compounds read low 0.988 | locus YHR027C, strain rpn1, active compounds read low 1.01 | locus YHR030C, strain SLT2, active compounds read low 1.01 and 1.03 | locus YHR079C, strain IRE1 (second series), active compounds read low 1.01 | locus YHR079C, strain IRE1, active compounds read low 1.03 | locus YHR094C, strain hxt1, active compounds read low 1.01 | locus YHR129C, strain ARP1, active compounds read low 1 | locus YHR142W, strain chs7, active compounds read low 1.01 | locus YHR200W, strain rpn10, active compounds read low 1.03 | locus YIL066C, strain RNR3, active compounds read low 1.01 | locus YIL073C, strain SPO22, active compounds read low 1.06 | locus YIL125W, strain kgd1, active compounds read low 1.01 | locus YIR030C, strain dcg1, active compounds read low 1.02 | locus YJL092W, strain hpr5, active compounds read low 1 | locus YJL095W, strain BCK1 (second series), active compounds read low 1 | locus YJL095W, strain BCK1, active compounds read low 0.997 and 1.04 | locus YJL115W, strain asf1, active compounds read low 1.01 | locus YJL129C, strain trk1, active compounds read low 1 | locus YJL134W, strain LCB3, active compounds read low 1.01 | locus YJL154C, strain vps35, active compounds read low 1.01 | locus YJL164C, strain tpk1, active compounds read low 0.999 | locus YJL166W, strain qcr8, active compounds read low 1 | locus YJL168C, strain set2, active compounds read low 1.01 | locus YJL187C, strain SWE1 (second series), active compounds read low 1.01 | locus YJL187C, strain SWE1, active compounds read low 1.01 | locus YJR043C, strain POL32, active compounds read low 1.01 | locus YJR066W, strain TOR1, active compounds read low 0.965 | locus YJR075W, strain HOC1, active compounds read low 1.01 | locus YKL009W, strain mrt4, active compounds read low 1.02 | locus YKL068W, active compounds read low 1 | locus YKL085W, strain MDH1 (second series), active compounds read low 1 | locus YKL085W, strain MDH1, active compounds read low 1 | locus YKL160W, strain elf1, active compounds read low 0.998 | locus YKL190W, strain CNB1, active compounds read low 1.01 | locus YKR001C, strain vps1, active compounds read low 1.05 | locus YKR026C, strain gcn3, active compounds read low 1.01 | locus YKR091W, strain srl3, active compounds read low 1 | locus YLL001W, strain dnm1, active compounds read low 0.996 | locus YLL026W, active compounds read low 0.999 | locus YLL041C, strain sdh2, active compounds read low 1.01 | locus YLR027C, strain aat2, active compounds read low 1.03 | locus YLR039C, strain RIC1, active compounds read low 0.995 | locus YLR058C, strain SHM2, active compounds read low 1 | locus YLR102C, strain apc9, active compounds read low 1.01 | locus YLR113W, strain HOG1, active compounds read low 0.982 | locus YLR221C, strain rsa3, active compounds read low 0.999 | locus YLR258W, strain gsy2, active compounds read low 0.997 | locus YLR262C, strain YPT6 (second series), active compounds read low 0.991 | locus YLR262C, strain YPT6, active compounds read low 1.02 | locus YLR268W, strain sec22, active compounds read low 1.02 | locus YLR320W, strain mms22, active compounds read low 1 | locus YLR330W, strain CHS5, active compounds read low 1.01 | locus YLR342W, strain FKS1 (second series), active compounds read low 1.02 | locus YLR342W, strain FKS1, active compounds read low 1.01 | locus YLR357W, strain rsc2, active compounds read low 1.02 | locus YLR370C, strain arc18, active compounds read low 1 | locus YLR371W, strain rom2, active compounds read low 1.02 | locus YLR384C, strain iki3, active compounds read low 0.994 | locus YLR418C, strain cdc73, active compounds read low 0.997 | locus YML016C, strain PPZ1, active compounds read low 1.01 | locus YML032C, strain rad52, active compounds read low 1.02 | locus YML120C, strain ndi1, active compounds read low 1.01 | locus YML124C, strain tub3, active compounds read low 1 | locus YMR058W, strain fet3, active compounds read low 1.01 | locus YMR078C, strain ctf18, active compounds read low 1.01 | locus YMR125W, strain sto1, active compounds read low 1.01 | locus YMR129W, active compounds read low 1 | locus YMR205C, strain PFK2, active compounds read low 0.988 | locus YMR223W, strain ubp8, active compounds read low 1.01 | locus YMR231W, strain pep5, active compounds read low 1 | locus YMR263W, strain SAP30, active compounds read low 1.01 | locus YMR307W, strain GAS1, active compounds read low 1.03 | locus YNL067W, strain RPL9B, active compounds read low 1 | locus YNL071W, strain lat1, active compounds read low 1.01 | locus YNL128W, strain TEP1, active compounds read low 1.03 | locus YNL153C, strain GIM3, active compounds read low 1 | locus YNL183C, strain NPR1, active compounds read low 0.987 | locus YNL209W, strain ssb2, active compounds read low 1.01 | locus YNL233W, strain BNI4, active compounds read low 0.996 | locus YNL248C, strain rpa49, active compounds read low 0.958 | locus YNL250W, strain rad50, active compounds read low 1 | locus YNL271C, strain bni1, active compounds read low 1.01 | locus YNL298W, strain CLA4, active compounds read low 1.02 | locus YNL307C, strain MCK1, active compounds read low 1.03 | locus YNL322C, strain KRE1 (second series), active compounds read low 0.998 | locus YNL322C, strain KRE1, active compounds read low 1 | locus YNR049C, strain mso1, active compounds read low 1.01 | locus YNR052C, strain pop2, active compounds read low 1.01 | locus YOL006C, strain TOP1, active compounds read low 1.02 | locus YOL012C, strain htz1 1.37 | locus YOL147C, strain pex11, active compounds read low 1.01 | locus YOR001W, strain rrp6, active compounds read low 1.02 | locus YOR061W, strain CKA2, active compounds read low 1.02 | locus YOR069W, strain VPS5, active compounds read low 1.01 | locus YOR070C, strain gyp1, active compounds read low 1.02 | locus YOR080W, strain dia2, active compounds read low 0.992 | locus YOR083W, strain WHI5, active compounds read low 0.988 | locus YOR106W, strain vam3, active compounds read low 1.01 | locus YOR136W, strain idh2, active compounds read low 1.01 | locus YOR144C, strain elg1, active compounds read low 1.02 | locus YOR184W, strain ser1, active compounds read low 1.02 | locus YOR231W, strain MKK1, active compounds read low 1.02 | locus YOR265W, strain rbl2, active compounds read low 1.01 | locus YOR270C, strain vph1, active compounds read low 1.02 | locus YOR290C, strain snf2, active compounds read low 0.982 | locus YOR316C, strain cot1, active compounds read low 1.01 | locus YPL051W, strain arl3, active compounds read low 1.04 | locus YPL055C, strain LGE1, active compounds read low 1.01 | locus YPL078C, strain atp4, active compounds read low 1.01 | locus YPL106C, strain sse1, active compounds read low 0.987 | locus YPL240C, strain hsp82, active compounds read low 0.997 | locus YPL241C, strain CIN2, active compounds read low 1.01 | locus YPL256C, strain CLN2, active compounds read low 1.02 | locus YPR119W, strain clb2, active compounds read low 1.01 | locus YPR141C, strain kar3, active compounds read low 1 | locus YPR163C, strain tif3, active compounds read low 1.03 | locus YPR167C, strain met16, active compounds read low 1.01 | strain wtn01, active compounds read low 1.03
